High-throughput results (PubChem BioAssay)
In the library only some 3.4% were active in any assay of this set; here they are far more common.
FBW7 act = FBW7 E3 ligase activators, primary screen, biochemical, AlphaScreen, human; F-box/WD repeat-containing protein 7 (Homo sapiens), Q969H0; AlphaScreen FBW7–phospho-cyclin E peptide binding, activator screen; normalized activity (activation), % at 26.1 µM; 0.13% of 650,000 active; in the data active means normalized activity above about 1.9%;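 further: purified mutant Fbw7 with reduced substrate affinity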
Target sequence (Q969H0 whole entry, looked up): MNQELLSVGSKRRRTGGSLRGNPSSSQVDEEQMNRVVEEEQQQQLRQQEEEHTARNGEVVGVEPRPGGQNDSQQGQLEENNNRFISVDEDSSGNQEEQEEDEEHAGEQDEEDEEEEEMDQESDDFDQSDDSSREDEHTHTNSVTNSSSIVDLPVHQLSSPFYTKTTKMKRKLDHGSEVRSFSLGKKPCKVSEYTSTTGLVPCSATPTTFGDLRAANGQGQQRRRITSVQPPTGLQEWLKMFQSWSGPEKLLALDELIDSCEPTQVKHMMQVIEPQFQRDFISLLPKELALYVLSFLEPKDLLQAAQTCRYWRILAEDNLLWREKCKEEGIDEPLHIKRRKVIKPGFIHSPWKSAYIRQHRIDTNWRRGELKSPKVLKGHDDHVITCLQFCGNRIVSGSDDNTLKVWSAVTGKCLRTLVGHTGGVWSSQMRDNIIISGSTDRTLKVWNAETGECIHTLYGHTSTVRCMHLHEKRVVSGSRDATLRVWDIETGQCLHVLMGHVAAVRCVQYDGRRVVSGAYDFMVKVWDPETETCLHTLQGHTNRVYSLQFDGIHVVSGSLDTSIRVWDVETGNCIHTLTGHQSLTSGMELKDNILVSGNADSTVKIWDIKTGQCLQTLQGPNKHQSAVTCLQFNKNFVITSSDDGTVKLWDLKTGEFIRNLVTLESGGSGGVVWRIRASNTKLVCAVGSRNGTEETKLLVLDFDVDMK
TEAD-YAP inh = TEAD-YAP interaction inhibition, primary screen, TEAD-YAP interaction inhibitor project, luminescence, HEK-TIYL cells. TEAD-Gal4/YAP UAS-luciferase luminescence. inhibition, % at 9.12 µM. 1.4% of 640,000 active. AID 1259422, 2018; in the data active means inhibition above about 32%;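 further: 0% = median of test compound wells and 100% = reference inhibitor wells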
MITF primary = MITF inhibitors, primary screen, biochemical, AlphaScreen, human; AlphaScreen MITF homodimerization, bead proximity signal; AID 1259374, 2018; Microphthalmia-associated transcription factor (Homo sapiens), O75030; 0.91% of 650,000 active; inhibition, % at 2.6 µM; in the data active means inhibition above about 50%;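 further: 0% = vehicle wells with protein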
GPR151 activ = activators of human GPR151, primary screen, cell-based, PathHunter beta-arrestin, luminescence. G-protein coupled receptor 151 (Homo sapiens), Q8TDV0. PathHunter beta-arrestin GPR151 cells. activation, % at 11.2 µM. 1% of 650,000 active; in the data active means activation above about 4.9%;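 further: 0% = median of compound wells and 100% = cells with positive control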
* marks the source's active call; other numbers are inactive results.

SMILES	FBW7 act	TEAD-YAP inh	MITF primary	GPR151 activ
Cc1ccccc1CNC(=O)CN(c1ccccc1)S(=O)(=O)c1ccccc1[N+](=O)[O-]	0	10	-5	0
O=C(N1CCOCC1)N1CCN(S(=O)(=O)N2CCCC2)CC1	0	0	-8	1
Cc1nn2c(=O)c3c4c(sc3nc2c2ccccc12)CCCC4	0	52*	2	0
COc1cccc(C(=O)N2CC(=O)Nc3ccccc32)c1	0	42*	-14	-1
c1ccc(CN2CCC(Nc3nc(Nc4ccccc4)nc4c3ncn4C3CCCCC3)CC2)cc1	0	8	18	0
CCc1ccccc1NC(=O)CN(c1ccc(C)cc1)S(C)(=O)=O	0	9	13	0
Cc1cc(=O)oc2cc(NC(=O)Cn3ncc4c3-c3ccccc3OC4)ccc12	0	49*	-1	0
COc1ccc(C(=O)Nc2ncc(Cc3cccc(Cl)c3)s2)cc1OC	0	53*	9	1
CCCCSc1nc2c(c(=O)[nH]1)C(c1cccnc1)C(C(=O)OC(C)C)=C(C)N2 (stereo unspecified)	0	-9	14	4
NC(=O)C(C(=O)/C=C/c1ccc(Cl)cc1)=C1SCCS1	0	44*	-18	3
COc1cccc(/C=N/NC(=O)c2cccc(NC(=O)c3ccccc3F)c2)c1O	0	64*	8	1
Oc1c(C(Nc2ccccn2)c2ccccn2)ccc2cccnc12 (stereo unspecified)	0	17	26	1
O=C(NNc1cccccc1=O)c1ccncc1	0	-6	-30	1
Cc1ccc(-n2cc(-c3ccccc3)c3c(NC(C)C)ncnc32)cc1	0	-7	-1	-1
CCOC(=O)CSc1nc2c(sc(=S)n2-c2ccc(Cl)c(C)c2)c(=O)n1-c1ccccc1OC	2.1*	-9	25	1
COc1cccc(CNC(=O)Nc2ccc(-c3cn[nH]c3)cc2N(C)CCN(C)C)c1	1	-2	29	1
CC1CCN(S(=O)(=O)c2cccc(C(=O)Oc3cccc(NC(=O)c4ccccc4)c3)c2)CC1	1	37*	15	0
COc1ccc2c(c1)CC(C(=O)Nc1ccc(-c3cn[nH]c3)cc1OCCO)CO2 (stereo unspecified)	1	39*	34	1
O=C(O)COc1ccc(C(NS(=O)(=O)c2ccccc2)C(Cl)(Cl)Cl)cc1 (stereo unspecified)	0	-7	2	3
COc1ccc(-c2nc(C(N)=O)c3[nH]c(=O)n(-c4ccc(Cl)cc4)c3n2)cc1O	0	51*	6	0
CN(Cc1cccc(OC2CCN(C(=O)C3CC3)CC2)c1)Cc1cccc2ncccc12	0	31	13	3
COc1ccccc1N=C1SCCN1C(=O)c1ccc([N+](=O)[O-])o1	2.2*	4	3	-1
CN(Cc1ccccc1)S(=O)(=O)c1cc(C(=O)Nc2ccc(F)c(F)c2)ccc1F	0	44*	-6	4
CCCCCN1/C(=C\C=C\c2n(CCCC)c3cc(Cl)c(Cl)cc3[n+]2CCCCC)N(CCCC)c2cc(Cl)c(Cl)cc21	0	44*	17	-1
Cc1ccn2cc(-c3ccc([N+](=O)[O-])cc3)nc2c1	0	-1	11	-4
SMILES	FBW7 act	TEAD-YAP inh	MITF primary	GPR151 activ
COC(=O)CSc1nnc(-c2ccc(C)cc2)o1	0	1	4	-1
CNC(=O)c1cc(F)ccc1Nc1cc(Nc2ccc3c(c2)NC(=O)C3)ncc1C(F)(F)F	0	39*	7	0
O=C(N/N=C\c1c(O)ccc2ccccc12)c1cncc(Br)c1	-1	9	-1	-1
COC(=O)c1sccc1NC(=O)c1ccccc1C	0	-16	-1	0
Cc1sc(NC(=O)c2ccco2)c(C(c2cccnc2)N2CCN(c3ccccc3F)CC2)c1C (stereo unspecified)	0	37*	-14	0
CCOC(=O)C1(CCCc2ccccc2)CCN(C(=O)CSc2ncccn2)CC1	0	-8	-5	-1
O=C(/C=C/c1ccccc1)c1c(O)c2ccccc2[nH]c1=O	0	4	5	1
Cc1ccc(NC(=O)CCc2nnc3ccc(N4CCC(C(N)=O)CC4)nn23)cc1	0	-3	5	0
Cc1cc(C=Nc2cccc3nsnc23)c(O)c([N+](=O)[O-])c1	0	11	-3	0
Cc1cc(C)c2oc(-c3ccc(N)cc3O)nc2c1	0	37*	3	-1
CC(C)n1cnc2c(NC3CCN(Cc4ccccc4)CC3)nc(-c3cccc(N)c3)nc21	0	90*	11	2
COc1ccccc1Nc1nc(-c2ccncc2)cs1	0	-40	-8	-1
